Laboratory results from PubChem BioAssay AID371 (SRMLSC, 2006).
The campaign covered roughly 3,300 compounds. About 280 (8.5%) were called active. The sample as a whole holds a higher share of actives than the screen did. Unmarked numbers belong to inactive results.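 The calls were made as follows: active = mean growth inhibition over the two runs of 50% or more; inactive = mean growth inhibition under 50%.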

Assay: A549 NSCLC cell proliferation inhibitors – ATP luminescence, human non-small cell lung line, primary screen (AID 371);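 also: compound exposure lasted 72 h before the ATP read; 0% = untreated cell signal and 100% = no luminescence left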
Details: at 10 µM, hits give high values

SMILES	growth inhibition
C=CCOC(=O)C1=C(C)OC(N)=C(C#N)C12C(=O)N(CN1CCOCC1)c1ccccc12 (stereo not given)	0.76%
O=c1[nH]c2ccccc2n1CCCN1CCC(n2c(=O)[nH]c3cc(Cl)ccc32)CC1	6%
CC1(C)CC(n2[nH]c(=O)c3c2NC(=O)CSC3c2ccccc2)CCO1 (stereo not given)	3.92%
COc1cccc(-n2c(O)c(C=NCCN3CCOCC3)c(=O)[nH]c2=O)c1	-0.53%
CCc1nc(N2CCNCC2)c(C#N)c2c1CSC(C)(C)C2	49.5%
Nc1ncc(P(=S)(N2CCOCC2)N2CCOCC2)s1	0.52%
CCCCc1nc(N2CCNCC2)c(C#N)c2c1CSC(C)(C)C2	92% (active)
CC1=NOC2(C)Nc3ncnn3C(c3ccccc3)C12 (stereo not given)	6.33%
O=c1[nH]c(=O)n(-c2cccc3ccccc23)c(O)c1C=NCCCn1ccnc1	-5.79%
CC(=O)OC1N=C(c2ccccc2)c2ccccc2NC1=O (stereo not given)	-5.27%
CCOC(=O)[C@]1(C#N)[C@@H]2C=CC(C(C)=O)=CN2[C@@H](C(N)=O)[C@@H]1c1ccsc1	3.86%
COC(=O)C(O)(c1c[nH]c2ccccc12)C(F)(F)F (stereo not given)	0.63%
CCN(CC)CCN=C(C)c1c(O)n(-c2ccccc2OC)c(=O)[nH]c1=O	-2.11%
O=c1[nH]c2ccccc2n1C1CCN(CCCC(c2ccc(F)cc2)c2ccc(F)cc2)CC1	93% (active)
CC[C@@H](CO)NC(=O)[C@@H]1C=C2c3cccc4c3c(cn4C)C[C@H]2N(C)C1	4.84%
CN1C[C@H](CNC(=O)OCc2ccccc2)C[C@@H]2c3cccc4c3c(cn4C)C[C@H]21	94.7% (active)
O=C(CN1CCN(CCO)CC1)Nc1ccc(Cl)cc1C(=O)c1ccccc1	13.2%
COc1ccc2c(c1)c(C(=O)O)c(C)n2CC(C)C	-2.88%
CCCCCCn1c(O)c(C=NCCCn2ccnc2)c(=O)[nH]c1=O	7.84%
CCN(CC)c1ccc(N=Cc2c(O)n(-c3cc(OC)ccc3OC)c(=O)[nH]c2=O)cc1	26.8%
